This is part of a sample that, as a whole, favours compounds with a hit. Of some 83,000 tested, about 20% had one in any assay.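 Testing used 96-well plates and a 48-hour single-concentration exposure. Example: -40 means 40% of the starting cells died.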 Values without a mark were called inactive. Calls of active or inactive are those of the source. How the source made its calls: active means growth percent below 10; inactive means the rest.

The values below come from PubChem BioAssay (NCI).

Test systems include SR leukemia; RPMI-8226 leukemia; OVCAR-8 ovarian; OVCAR-5 ovarian; OVCAR-4 ovarian; SK-OV-3 ovarian; IGROV1 ovarian; OVCAR-3 ovarian; HS 578T breast; NCI/ADR-RES ovarian; T-47D breast; BT-549 breast; MDA-MB-435 melanoma; SW-620 colon; MCF7 breast; HCT-116 colon; HCC-2998 colon; KM12 colon.
What all share (test): NCI-60 one-dose screen, 48 h (100 = growth as untreated, 0 = no growth, -100 = all killed)
What all share (conditions): 10 µM unless noted

As to `Cn1ncc2c(C(=O)c3ccc(F)cc3)nc(C(C)(C)C)nc21`, the growth in the experiment with SR leukemia was 102%; with RPMI-8226 leukemia it was 100%; in the experiment with OVCAR-8 ovarian, 105%; in the experiment with OVCAR-5 ovarian it was 98.2%; with OVCAR-4 ovarian, 107%; with SK-OV-3 ovarian, 112%. Also, the growth with IGROV1 ovarian was 103%; in the experiment with OVCAR-3 ovarian it was 98.6%; with HS 578T breast, 96.5%; in the experiment on NCI/ADR-RES ovarian it was 107%; in the experiment on T-47D breast it was 102%; with BT-549 breast, 98.4%. The growth in the experiment with MDA-MB-435 melanoma was 97.9%; in the experiment on SW-620 colon, 95.9%; in the experiment on MCF7 breast it was 93.6%; with HCT-116 colon, 95.3%; in the experiment with HCC-2998 colon it was 103%; in the experiment with KM12 colon, 100%.

Turning to `CC1=C(C)C(=O)C(Nc2ccc3c(c2)OCO3)=C(Br)C1=O`, the growth in the experiment on SR leukemia is 56.9%; in the experiment on RPMI-8226 leukemia, 71%; with OVCAR-8 ovarian it was 98.3%; with OVCAR-5 ovarian, 116%; with OVCAR-4 ovarian, 60.3%; in the experiment on SK-OV-3 ovarian, 87.6%. For the same compound, the growth with IGROV1 ovarian was 90.9%; with OVCAR-3 ovarian it was 104%; with HS 578T breast, 99.7%; with NCI/ADR-RES ovarian, 97.4%; in the experiment on T-47D breast, 30.3%; with BT-549 breast, 107%. Also, the growth is 103% in the experiment on MDA-MB-435 melanoma; 107% in the experiment with SW-620 colon; 77.5% in the experiment with MCF7 breast; 85.6% in the experiment on HCT-116 colon; 105% in the experiment on HCC-2998 colon; 97.4% with KM12 colon.

Consider `C#Cc1cc(OC)c(C(=O)Nc2ccc(F)cc2C(=O)Nc2cccc(S(=O)(=O)C(F)(F)F)c2)cn1`, for which the growth in the experiment on SR leukemia was -42.7% (active); with RPMI-8226 leukemia, -44.1% (active); in the experiment on OVCAR-8 ovarian, 5.67% (active); in the experiment with OVCAR-5 ovarian it was -33.2% (active); in the experiment on OVCAR-4 ovarian, 27.8%; with SK-OV-3 ovarian, -70.5% (active). Also, the growth with IGROV1 ovarian is -51% (active); in the experiment on OVCAR-3 ovarian, -30.2% (active); with HS 578T breast, -19.7% (active); with NCI/ADR-RES ovarian it was -29.1% (active); in the experiment with T-47D breast, 23.4%; with BT-549 breast, 1.8% (active). The growth with MDA-MB-435 melanoma was 10.2%; with SW-620 colon it was 5.83% (active); in the experiment on MCF7 breast, 13.1%; in the experiment with HCT-116 colon it was 3.82% (active); in the experiment with HCC-2998 colon, 47.8%; in the experiment on KM12 colon it was 4.44% (active).

Consider `COc1cc2c3c(cc4c5c(ccc4c3c1OC)OCO5)N(CCN(C)C)C2=O`, for which the growth is -1.44% (active) with SR leukemia; -21.7% (active) with RPMI-8226 leukemia; 9.28% (active) with OVCAR-8 ovarian; -6.73% (active) in the experiment on OVCAR-5 ovarian; -4.27% (active) with OVCAR-4 ovarian; 2.24% (active) with SK-OV-3 ovarian. The growth was -11.3% (active) with IGROV1 ovarian; 0.51% (active) in the experiment with OVCAR-3 ovarian; -8.56% (active) in the experiment on HS 578T breast; 4.67% (active) with NCI/ADR-RES ovarian; -5.03% (active) with T-47D breast; -6.3% (active) with BT-549 breast. The growth in the experiment with MDA-MB-435 melanoma is -18.5% (active); with SW-620 colon, 7.13% (active); in the experiment on MCF7 breast, 0.153% (active); in the experiment on HCT-116 colon, -12.2% (active); with HCC-2998 colon, -45.3% (active); in the experiment on KM12 colon, 8.95% (active).

As to `Nc1ncc(-c2ccc3ncnc(NCc4ccccc4)c3c2)cn1`, the growth is 42.2% in the experiment with SR leukemia; 31.5% with RPMI-8226 leukemia; 54.3% in the experiment with OVCAR-8 ovarian; 36.7% in the experiment with OVCAR-5 ovarian; 57.8% in the experiment with OVCAR-4 ovarian; 39.5% in the experiment with SK-OV-3 ovarian. Besides, the growth was -8.67% (active) in the experiment on IGROV1 ovarian; 45.9% in the experiment with OVCAR-3 ovarian; 14.7% in the experiment with HS 578T breast; 69% in the experiment on NCI/ADR-RES ovarian; 15% with T-47D breast; 34.5% in the experiment with BT-549 breast. Also, the growth was 65.1% in the experiment with MDA-MB-435 melanoma; 73.7% with SW-620 colon; 19.3% with MCF7 breast; 66.5% in the experiment with HCT-116 colon; 59.8% in the experiment with HCC-2998 colon; 72.1% in the experiment on KM12 colon.

In the case of `Oc1[nH]c2ccc(Cl)cc2c1N=Nc1nc(N=Nc2c(O)[nH]c3ccc(Cl)cc23)nc(N2CCOCC2)n1`, the growth in the experiment with SR leukemia is 29.2%; in the experiment on RPMI-8226 leukemia, 36.4%; in the experiment on OVCAR-8 ovarian, 50.1%; with OVCAR-5 ovarian, 95.1%; with OVCAR-4 ovarian it was 78.7%; in the experiment with SK-OV-3 ovarian, 55.5%. The growth is 55% in the experiment with IGROV1 ovarian; 52.7% with OVCAR-3 ovarian; -7.82% (active) in the experiment with HS 578T breast; 98.1% in the experiment with NCI/ADR-RES ovarian; 29.3% in the experiment on T-47D breast; -6.36% (active) with BT-549 breast. The growth was 63.5% in the experiment on MDA-MB-435 melanoma; 74.3% in the experiment with SW-620 colon; 43.1% in the experiment on MCF7 breast; 45.4% in the experiment with HCT-116 colon; 75.5% in the experiment on HCC-2998 colon; 81.2% in the experiment with KM12 colon.

On to `Cc1ccc2c(n1)C(=O)C(Cl)=C(Nc1cccc(C(F)(F)F)c1)C2=O`, for which the growth with SR leukemia is 9.01% (active); in the experiment with RPMI-8226 leukemia, -17.6% (active); in the experiment on OVCAR-8 ovarian it was 76%; with OVCAR-5 ovarian it was 119%; in the experiment on OVCAR-4 ovarian, -97.8% (active); in the experiment on SK-OV-3 ovarian, 89.8%. The growth was -57.4% (active) in the experiment on IGROV1 ovarian; -86.3% (active) with OVCAR-3 ovarian; 116% with HS 578T breast; 93.3% in the experiment on NCI/ADR-RES ovarian; -41.9% (active) with T-47D breast; 123% with BT-549 breast. Also, the growth in the experiment with MDA-MB-435 melanoma was 71.3%; in the experiment with SW-620 colon, -0.806% (active); in the experiment with MCF7 breast, -54.7% (active); in the experiment with HCT-116 colon, -25.9% (active); with HCC-2998 colon it was 108%; in the experiment with KM12 colon, 106%.

Consider `NC1[C@H]2CN(c3cnc(C(=O)Nc4cc(F)cc5cccnc45)cn3)C[C@@H]12` (some centres undefined), for which the growth in the experiment on SR leukemia was 8.36% (active); in the experiment with RPMI-8226 leukemia it was 68.9%; in the experiment with OVCAR-8 ovarian it was 87.7%; in the experiment on OVCAR-5 ovarian it was 77.3%; in the experiment with OVCAR-4 ovarian, 17.4%; with SK-OV-3 ovarian, 93.2%. Further, the growth was 29.4% with IGROV1 ovarian; 2.08% (active) in the experiment with OVCAR-3 ovarian; 77.2% in the experiment on HS 578T breast; 85.3% in the experiment on NCI/ADR-RES ovarian; 32.4% in the experiment with T-47D breast; 91.8% in the experiment on BT-549 breast. Further, the growth is 90% with MDA-MB-435 melanoma; 47.6% with SW-620 colon; 6.12% (active) in the experiment on MCF7 breast; 10.7% with HCT-116 colon; 84.3% in the experiment with HCC-2998 colon; 87.4% with KM12 colon.
